Assay results: the supplement of paper PMC8728848
About 410 targets per protein were measured; listed, in parts, are those with the strongest signals and a random draw of the rest.

Assays:
Assay in all cases: glycan array binding signal (z-score within array); higher = stronger binding
Conditions in all cases: glycan notation: IUPAC condensed, linker removed
[1] = target: Fuc(a1-2)Gal(b1-4)GlcNAc(b1-2)Man
Procedure, shortened: (§1)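 The Consortium for Functional Glycomics database supplied 3228 glycan arrays, of which those lacking an available protein sequence were dropped. The binding signal, a within-array Z-score, was averaged across arrays of the same protein sequence and across linkers. Negative scores can be read as non-binding.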

[2] = target: Fuc(a1-2)Gal(b1-4)GlcNAc(b1-2)Man(a1-3)[Fuc(a1-2)Gal(b1-4)GlcNAc(b1-2)Man(a1-6)]Man(b1-4)GlcNAc(b1-4)GlcNAc
Procedure, shortened: as §1

[3] = target: Fuc(a1-2)[Gal(a1-3)]Gal(b1-4)GlcNAc(b1-3)GalNAc
Procedure, shortened: as §1

[4] = target: Fuc(a1-2)[Gal(a1-3)]Gal(b1-4)GlcNAc(b1-6)GalNAc
Procedure, shortened: as §1

[5] = target: Fuc(a1-2)[GalNAc(a1-3)]Gal(b1-4)GlcNAc(b1-2)Man(a1-3)[Fuc(a1-2)[GalNAc(a1-3)]Gal(b1-4)GlcNAc(b1-2)Man(a1-6)]Man(b1-4)GlcNAc(b1-4)GlcNAc
Procedure, shortened: as §1

[6] = target: Fuc(a1-3)[Gal(b1-4)]GlcNAc(b1-6)[Gal(b1-3)GlcNAc(b1-3)]Gal(b1-4)Glc
Procedure, shortened: as §1

[7] = target: Fuc(a1-3)[Gal(b1-4)]GlcNAc6S
Procedure, shortened: as §1

[8] = target: Gal(a1-3)Gal(b1-3)GlcNAc(b1-6)GalNAc
Procedure, shortened: as §1

[9] = target: Gal(a1-3)[Gal(a1-4)]Gal(b1-4)GlcNAc
Procedure, shortened: as §1

Gal(b1-3)GalNAc = target: Gal(b1-3)GalNAc
Procedure, shortened: as §1

[10] = target: Gal(b1-3)GlcNAc(b1-2)[Gal(b1-3)GlcNAc(b1-6)]Man(a1-6)[Gal(b1-3)GlcNAc(b1-2)Man(a1-3)]Man(b1-4)GlcNAc(b1-4)GlcNAc
Procedure, shortened: as §1

[11] = target: Gal(b1-3)GlcNAc(b1-3)Gal(b1-4)Glc
Procedure, shortened: as §1

[12] = target: Gal(b1-4)GlcNAc(b1-2)Man(a1-3)Man(b1-4)GlcNAc(b1-4)GlcNAc
Procedure, shortened: as §1

[13] = target: Gal(b1-4)GlcNAc(b1-2)Man(a1-3)[GlcNAc(b1-4)][Gal(b1-4)GlcNAc(b1-2)Man(a1-6)]Man(b1-4)GlcNAc(b1-4)GlcNAc
Procedure, shortened: as §1

[14] = target: Gal(b1-4)GlcNAc(b1-3)Gal(b1-4)GlcNAc(b1-3)Gal(b1-4)GlcNAc(b1-3)Gal(b1-4)GlcNAc(b1-2)Man(a1-3)[Gal(b1-4)GlcNAc(b1-3)Gal(b1-4)GlcNAc(b1-3)Gal(b1-4)GlcNAc(b1-3)Gal(b1-4)GlcNAc(b1-2)Man(a1-6)]Man(b1-4)GlcNAc(b1-4)GlcNAc
Procedure, shortened: as §1

[15] = target: Gal(b1-4)GlcNAc(b1-3)Gal(b1-4)GlcNAc(b1-3)[Gal(b1-4)GlcNAc(b1-3)Gal(b1-4)GlcNAc(b1-6)]GalNAc
Procedure, shortened: as §1

[16] = target: Gal3S(b1-4)[Fuc(a1-3)]Glc6S
Procedure, shortened: as §1

[17] = target: GalNAc(b1-3)Gal(a1-6)Gal(b1-4)Glc
Procedure, shortened: as §1

GalNAc3S(b1-4)GlcNAc = target: GalNAc3S(b1-4)GlcNAc
Procedure, shortened: as §1

GlcA(b1-3)GlcNAc = target: GlcA(b1-3)GlcNAc
Procedure, shortened: as §1

[18] = target: GlcNAc(a1-3)Gal(b1-4)GlcNAc
Procedure, shortened: as §1

[19] = target: GlcNAc(a1-4)Gal(b1-4)GlcNAc(b1-3)Gal(b1-4)[Fuc(a1-3)]GlcNAc(b1-3)Gal(b1-4)[Fuc(a1-3)]GlcNAc
Procedure, shortened: as §1

[20] = target: GlcNAc(b1-2)[GlcNAc(b1-4)]Man(a1-3)[GlcNAc(b1-4)][GlcNAc(b1-2)[GlcNAc(b1-6)]Man(a1-6)]Man(b1-4)GlcNAc(b1-4)[Fuc(a1-6)]GlcNAc
Procedure, shortened: as §1

GlcNAc(b1-3)Fuc = target: GlcNAc(b1-3)Fuc
Procedure, shortened: as §1

[21] = target: GlcNAc(b1-3)Gal(b1-3)GalNAc
Procedure, shortened: as §1

[22] = target: GlcNAc(b1-3)Gal(b1-4)GlcNAc(b1-3)Gal(b1-4)GlcNAc(b1-3)GalNAc
Procedure, shortened: as §1

GlcNAc(b1-4)GlcNAc = target: GlcNAc(b1-4)GlcNAc
Procedure, shortened: as §1

[23] = target: GlcNAc6S(b1-3)Gal(b1-4)GlcNAc
Procedure, shortened: as §1

Man(b1-4)GlcNAc = target: Man(b1-4)GlcNAc
Procedure, shortened: as §1

[24] = target: Neu5Ac(a2-3)Gal(b1-3)GalNAc(b1-4)[Neu5Ac(a2-8)Neu5Ac(a2-3)]Gal(b1-4)Glc
Procedure, shortened: as §1

[25] = target: Neu5Ac(a2-3)Gal(b1-3)[Neu5Ac(a2-6)]GlcNAc(b1-3)[Fuc(a1-3)[Gal(b1-4)]GlcNAc(b1-6)]Gal(b1-4)Glc
Procedure, shortened: as §1

[26] = target: Neu5Ac(a2-3)Gal(b1-3)]Neu5Ac(a2-3)Gal(b1-4)]GlcNAc
Procedure, shortened: as §1

[27] = target: Neu5Ac(a2-3)Gal(b1-4)[Fuc(a1-3)]GlcNAc(b1-3)Gal
Procedure, shortened: as §1

[28] = target: Neu5Ac(a2-6)Gal(b1-4)GlcNAc(b1-2)Man(a1-6)[Gal(b1-4)GlcNAc(b1-2)Man(a1-3)]Man(b1-4)GlcNAc(b1-4)GlcNAc
Procedure, shortened: as §1

[29] = target: Neu5Ac(a2-6)Gal(b1-4)GlcNAc(b1-2)Man(a1-6)[Man(a1-3)]Man(b1-4)GlcNAc(b1-4)GlcNAc
Procedure, shortened: as §1

[30] = target: Neu5Ac(a2-6)Gal(b1-4)GlcNAc(b1-3)Gal(b1-4)GlcNAc(b1-3)Gal(b1-4)GlcNAc(b1-2)Man(a1-3)[Neu5Ac(a2-6)Gal(b1-4)GlcNAc(b1-3)Gal(b1-4)GlcNAc(b1-3)Gal(b1-4)GlcNAc(b1-2)Man(a1-6)]GalNAc
Procedure, shortened: as §1

[31] = target: Neu5Ac(a2-8)Neu5Ac(a2-3)Gal(b1-4)Glc
Procedure, shortened: as §1

[32] = target: Neu5Ac(a2-8)Neu5Ac(a2-3)Gal(b1-4)GlcNAc
Procedure, shortened: as §1

[33] = target: Neu5Ac(a2-8)Neu5Ac(a2-8)Neu5Ac(a2-8)Neu5Ac(a2-3)[GalNAc(b1-4)]Gal(b1-4)Glc
Procedure, shortened: as §1

B1: FGFR2-Fc (protein)
chain: MVNVTDAISSGDDEDDTDGAEDFVSENSNNKRAPYWTNTEKMEKRLHAVPAANTVKFRCPAGGNPMPTMRWLKNGKEFKQEHRIGGYKVRNQHWSLIMESVVPSDKGNYTCVVENEYGSINHTYHLDVVERSPHRPILQAGLPANASTVVGGDVEFVCKVYSDAQPHIQWIKHVEKNGSKYGPDGLPYLKVLKHSGINSSNAEVLALFNVTEADAGEYICKVSNYIGQANQSAWLTVLPKQQAPGREKEITASPDYLETRPLEQKLISEEDLAANDILDYKDDDDKV
- glycan array binding signal (z-score) [1]: 0.252
- glycan array binding signal (z-score) [2]: -0.068
- glycan array binding signal (z-score) [3]: 0.523
- glycan array binding signal (z-score) [4]: -0.635
- glycan array binding signal (z-score) [5]: 0.034
- glycan array binding signal (z-score) [6]: -0.327
- glycan array binding signal (z-score) [7]: 1.73
- glycan array binding signal (z-score) [8]: -0.722
- glycan array binding signal (z-score) [9]: 0.989
- glycan array binding signal (z-score) (Gal(b1-3)GalNAc): 0.236
- glycan array binding signal (z-score) [10]: 0.991
- glycan array binding signal (z-score) [11]: -0.488
- glycan array binding signal (z-score) [12]: -0.054
- glycan array binding signal (z-score) [13]: -0.552
- glycan array binding signal (z-score) [14]: 1.4
- glycan array binding signal (z-score) [15]: 0.9
- glycan array binding signal (z-score) [16]: 1.35
- glycan array binding signal (z-score) [17]: -0.126
- glycan array binding signal (z-score) (GalNAc3S(b1-4)GlcNAc): -0.098
- glycan array binding signal (z-score) (GlcA(b1-3)GlcNAc): -0.356
- glycan array binding signal (z-score) [18]: 22.2
- glycan array binding signal (z-score) [19]: 1.49
- glycan array binding signal (z-score) [20]: 0.045
- glycan array binding signal (z-score) (GlcNAc(b1-3)Fuc): 0.448
- glycan array binding signal (z-score) [21]: -0.02
- glycan array binding signal (z-score) [22]: 0.549
- glycan array binding signal (z-score) (GlcNAc(b1-4)GlcNAc): -0.264
- glycan array binding signal (z-score) [23]: 0.175
- glycan array binding signal (z-score) (Man(b1-4)GlcNAc): 0.038
- glycan array binding signal (z-score) [24]: -0.349
- glycan array binding signal (z-score) [25]: 0.595
- glycan array binding signal (z-score) [26]: -0.115
- glycan array binding signal (z-score) [27]: 1.09
- glycan array binding signal (z-score) [28]: 0.258
- glycan array binding signal (z-score) [29]: -0.126
- glycan array binding signal (z-score) [30]: 1.17
- glycan array binding signal (z-score) [31]: -0.492
- glycan array binding signal (z-score) [32]: -0.139
- glycan array binding signal (z-score) [33]: 0.963
